The campaign covered roughly 1,100 compounds. About 350 (32%) were called active. No rule for the calls is given here. Not all results are given here. Results with a measured potency or affinity are listed apart.

Results on 85 molecules are retold here after PubChem BioAssay AID652042 (Broad Institute, 2013).

The assay in a line: viability loss in CEM21 cells – cell-based, CellTiter-Glo luminescence, cherry-picked, cytotoxicity control for viral fusion inhibitor project, dose response (AID 652042). Conditions: CellTiter-Glo ATP luminescence, 24 h; series mostly up to 35 µM.
Turning to `O=C1c2cccnc2C(Nc2ccc(S(=O)(=O)N3CCCCCC3)cc2)N1Cc1ccccc1` (stereo not given), the activity change, negative = cytotoxicity result was “inactive”.
Consider `C[C@H]1CN([C@@H](C)CO)C(=O)c2ccccc2-c2ccccc2CO[C@@H]1CN(C)C(=O)CCC(F)(F)F`, for which the activity change, negative = cytotoxicity entry was “inactive”.
Turning to `C[C@H]1CN([C@@H](C)CO)C(=O)c2ccccc2-c2ccccc2CO[C@H]1CN(C)S(=O)(=O)c1cccc(C#N)c1`, the activity change, negative = cytotoxicity entry was “inactive”.
To `CC(OC(=O)c1ccc(NC(=O)CC#N)cc1)C(=O)NCCC1=CCCCC1` (stereo not given) belongs “inactive”; to `Cc1ccc(S(=O)(=O)NCC(=O)OCC(=O)NCc2ccc3c(c2)OCO3)cc1`, “inactive”; to `Cc1nc2ccccc2c2oc(C(=O)NCc3ccc4c(c3)OCO4)cc12`, “inactive”.
As for `C[C@@]12C(=O)N(c3cccc(Cl)c3)C(=O)N1[C@H](c1ccc(Cl)cc1)[C@@H]1C(=O)N(C3CCCCC3)C(=O)[C@@H]12`, the activity change, negative = cytotoxicity result was “inactive”.
With `COc1ccc(C(O)c2nc3ccccc3n2C)cc1OC` (stereo not given), the activity change, negative = cytotoxicity result was “inactive”.
Consider `CCCCCCCn1c(NC(=O)CC)nc2ccccc21`, for which the activity change, negative = cytotoxicity entry is “inactive”.
In the case of `Cc1ccc2cc(C#N)c(NCCNC(=O)C3CCC3)nc2c1C`, the activity change, negative = cytotoxicity entry was “inactive”.
As for `CC1=NN(C(=O)c2ccccc2)C(O)(c2ccc(Br)cc2)C1` (stereo not given), the activity change, negative = cytotoxicity entry is “inactive”.
Take `Cc1ccc(S(=O)(=O)N(C)C[C@@H]2Oc3ccc(NC(=O)Cc4cn(C)c5ccccc45)cc3CC(=O)N([C@H](C)CO)C[C@@H]2C)cc1`: the activity change, negative = cytotoxicity entry is “inactive”.
On to `CC(C)CNC(=O)c1ccccc1NC(=O)c1ccccc1N(C)S(=O)(=O)c1ccccc1`, for which the activity change, negative = cytotoxicity entry is “inactive”.
To `CNC[C@H]1Oc2c(NC(=O)Nc3cccc4ccccc34)cccc2C(=O)N([C@H](C)CO)C[C@H]1C` belongs “inactive”; to `CC(=O)c1c(C)[nH]c(C(=O)OCC(=O)Nc2ccc(Cl)c(S(=O)(=O)N(C)C)c2)c1C`, “inactive”.
For `Cc1nc2ccc(NC(=O)c3cc(S(=O)(=O)N(C)c4ccccc4)ccc3Cl)cc2s1`, the activity change, negative = cytotoxicity result was “inactive”.
Consider `CC[C@@]1(C(=O)OC)N[C@H](CN(C)C(=O)Nc2ccc(OC)cc2)[C@@H]2C(=O)N(Cc3ccccc3)C(=O)[C@@H]21`, for which the activity change, negative = cytotoxicity result is “inactive”.
`COc1ccc(CCCC(=O)NCCc2ccccc2)c(C)c1`: the activity change, negative = cytotoxicity entry is “inactive”.
As to `COc1ccc(CCNC(=O)COC(=O)c2cccn2C)cc1`, the activity change, negative = cytotoxicity result is “inactive”.
As to `CCOC(=O)c1c(C)[nH]c(C)c1C(=O)COC(=O)[C@@H](NC(=O)c1ccccc1OCC)C(C)C`, the activity change, negative = cytotoxicity entry is “inactive”.
For `COc1ccccc1N(C)S(=O)(=O)c1ccc(Cl)c(C(=O)NCC2(N(C)C)CCCCC2)c1`, the activity change, negative = cytotoxicity result was “inactive”.
As for `C[C@H](CO)N1C[C@H](C)[C@@H](CN(C)S(=O)(=O)c2ccc(F)cc2)Oc2ccc(NS(=O)(=O)c3cn(C)cn3)cc2CC1=O`, the activity change, negative = cytotoxicity result was “inactive”.
To `CC[C@@]12C(=O)N(c3cccc(F)c3)C(=O)N1[C@H](c1ccc(Br)cc1)[C@@H]1C(=O)N(C(C)(C)C)C(=O)[C@@H]12` belongs “inactive”; to `CC(C)(C)N1C(=O)[C@H]2[C@@H](c3ccc(Br)cc3)N3C(=O)N(c4cccc(Cl)c4)C(=O)[C@@]3(C)[C@H]2C1=O`, “inactive”.
Consider `Cc1cc(C)c2nc(C(F)(F)F)nc(N3CCN(C(=O)c4ccco4)CC3)c2c1`, for which the activity change, negative = cytotoxicity result was “inactive”.
Regarding `CCC(NS(=O)(=O)c1c(C)[nH]c(=O)[nH]c1=O)C12CC3CC(CC(C3)C1)C2` (stereo not given), the activity change, negative = cytotoxicity entry is “inactive”.
For `CC1=C(C(=O)OCc2ccc3c(c2)OCO3)C(c2ccc(F)cc2)NC(=O)N1` (stereo not given), the activity change, negative = cytotoxicity entry was “inactive”.
In the case of `COC(=O)C1=C(C)N(Cc2ccc(Cl)cc2)C(=S)NC1c1ccc(OC)cc1` (stereo not given), the activity change, negative = cytotoxicity result is “inactive”.
For the molecule `CCN(CC)CCN(C(=O)c1cc(Cl)sc1Cl)c1nc2cc3c(cc2s1)OCO3`, the activity change, negative = cytotoxicity result was “inactive”.
Take `CCN(C[C@H]1N[C@@](C)(C(=O)OC)[C@H]2C(=O)N(Cc3ccccc3)C(=O)[C@@H]12)C(=O)Nc1ccc(C)cc1`: the activity change, negative = cytotoxicity result is “inactive”.
Take `COc1ccc(S(=O)(=O)n2ccc(-c3ccc(OCCN(C)c4ccccn4)cc3)n2)cc1`: the activity change, negative = cytotoxicity result was “inactive”.
To `S=c1nc[nH]c2c1[nH]c1ccc(Cl)cc12` belongs “inactive”; to `Clc1ccc2c(c1)C1=C(C(c3ccncc3)O2)C(c2ccc(Br)cc2)n2ncnc2N1` (stereo not given), “inactive”.
For the molecule `CCS(=O)(=O)N1Cc2ccccc2CC1C(=O)NCC12CC3CC(CC(C3)C1)C2` (stereo not given), the activity change, negative = cytotoxicity entry was “inactive”.
In the case of `CCN1C[C@@H]2[C@@H]3C(=O)N(Cc4ccccc4)C(=O)[C@@H]3[C@](CC)(C1=O)N2C(=O)c1ccc(C(C)(C)C)cc1`, the activity change, negative = cytotoxicity entry is “inactive”.
Take `COc1ccc2c(c1)[C@H]1[C@H](CO2)[C@H](c2ccccc2)[C@]2(C)C(=O)Nc3cc(OC)c(OC)cc3C(=O)N12`: the activity change, negative = cytotoxicity result is “inactive”.
`C[C@@]12C(=O)N(Cc3ccc(F)cc3)CC(=O)N1[C@H]1c3cc(Cl)ccc3OC[C@@H]1[C@@H]2c1ccccc1`: the activity change, negative = cytotoxicity entry is “inactive”.
Turning to `O=C(O)c1cccc(COc2ccc3c(c2)CCC3)c1`, the activity change, negative = cytotoxicity result is “inactive”.
Under `COc1ccc([C@H]2/C=C\CN(C(=O)C3CC3)[C@@H](C)C(=O)N2Cc2ccc(F)cc2)cc1` stands “inactive”.
To `CCC(C)(C)NC(=O)C(c1ccc(C)cc1)N(CC1CCCO1)C(=O)c1csnn1` (stereo not given) belongs “inactive”; to `O=C(CN1CCCN(Cc2ccc(F)cc2Cl)C1=O)NC1CCCCCCC1`, “inactive”.
For `CCN(CCn1cccn1)C(=O)CC1C(=O)NCCN1CCc1ccccc1` (stereo not given), the activity change, negative = cytotoxicity entry is “inactive”.
In the case of `O=C(C[C@H]1C[C@@H]2c3cc(NC(=O)C4CCC4)ccc3O[C@@H]2[C@@H](CO)O1)NCC(F)(F)F`, the activity change, negative = cytotoxicity entry is “inactive”.
As for `Cc1ccc(C)c(CS(=O)(=O)c2cn(CC(=O)N3CCC(C)CC3)c3ccccc23)c1`, the activity change, negative = cytotoxicity result was “inactive”.
`CCCCN1CC(=O)N2[C@H]3c4ccccc4OC[C@@H]3[C@H](c3ccccc3)[C@]2(C)C1=O`: the activity change, negative = cytotoxicity result is “inactive”.
For the molecule `COc1cc(CSc2nnnn2-c2ccc(C)cc2)cc(OC)c1OC`, the activity change, negative = cytotoxicity result is “inactive”.
`Cc1ccc(-n2nnnc2SCn2nnc3ccccc3c2=O)c(C)c1`: the activity change, negative = cytotoxicity result is “inactive”.
Consider `O=C(NCc1ccccc1)[C@@H]1CCCN1C(=O)[C@@H]1CCCN1C(=O)c1cccc2ccccc12`, for which the activity change, negative = cytotoxicity result is “inactive”.
For `Cc1ccc(S(=O)(=O)N2CCC(=O)N(CCOCc3ccc(C(F)(F)F)cc3)CC2)cc1`, the activity change, negative = cytotoxicity entry was “inactive”.
To `NC(=O)c1sc2nc3c(c(-c4ccccc4)c2c1N)CCC3` belongs “inactive”; to `COc1ccc(N(CC(=O)NCCSCc2ccc(Cl)cc2)S(C)(=O)=O)cc1Cl`, “inactive”; to `Cc1ccc(N2C(=O)N3[C@H](c4cccc(C)c4)[C@@H]4C(=O)N(Cc5ccccc5)C(=O)[C@@H]4[C@]3(C)C2=O)cc1`, “inactive”.
With `O=C(NCc1ccco1)c1ccc(Cn2c(=O)c3sccc3n(Cc3ccc(F)cc3)c2=O)cc1`, the activity change, negative = cytotoxicity result was “inactive”.
`CC(=O)Nc1ccc(C(=O)OCC(=O)NC(=O)NCc2ccccc2)cc1`: the activity change, negative = cytotoxicity result is “inactive”.
Under `CCCOc1ccc(C(F)(F)F)cc1NC(=O)CCc1c(C)noc1C` stands “inactive”.
In the case of `CCN(C[C@H]1N[C@@](CC)(C(=O)OC)[C@H]2C(=O)N(Cc3ccccc3)C(=O)[C@@H]12)S(=O)(=O)c1ccc(OC)cc1`, the activity change, negative = cytotoxicity result was “inactive”.
With `O=C1CC(C(=O)N(CC2CCCO2)C(C(=O)NC2CCCCC2)c2ccncc2)CS1` (stereo not given), the activity change, negative = cytotoxicity entry was “inactive”.
Under `OC1(c2ccc(OC(F)F)cc2)CSC(=Nc2cccnc2)N1C1CC1` (stereo not given) stands “inactive”; under `Cc1noc(C)c1S(=O)(=O)N(C)C[C@@H]1Oc2ccc(NC(=O)NC3CCCCC3)cc2CC(=O)N([C@H](C)CO)C[C@@H]1C`, “inactive”; under `C[C@H]1CN([C@@H](C)CO)C(=O)Cc2cc(NC(=O)Cc3ccccc3)ccc2O[C@H]1CN(C)S(=O)(=O)c1cccs1`, “inactive”.
As for `COc1ccc(S(=O)(=O)N(C)C[C@@H]2Oc3ccc(NC(=O)C4CCCCC4)cc3CC(=O)N([C@@H](C)CO)C[C@@H]2C)cc1`, the activity change, negative = cytotoxicity entry was “inactive”.
In the case of `CC(C)(C)c1ccc(-c2noc(CCC(=O)NCC3CCCO3)n2)cc1` (stereo not given), the activity change, negative = cytotoxicity result is “inactive”.
Take `O=C(c1cc(COc2cccc(C(F)(F)F)c2)on1)N1CCC(c2ccncc2)CC1`: the activity change, negative = cytotoxicity entry is “inactive”.
Turning to `CCCNC(=O)C[C@@H]1C[C@H]2c3cc(NC(=O)Cc4ccncc4)ccc3O[C@H]2[C@@H](CO)O1`, the activity change, negative = cytotoxicity entry was “inactive”.
For the molecule `O=C(NCCc1ccccc1F)c1ccc2c(c1)OCCO2`, the activity change, negative = cytotoxicity entry was “inactive”.
To `O=C(CCNC(=O)c1ccc(Br)cc1)NNC(=O)COc1ccccc1F` belongs “inactive”.
Regarding `COc1ccc(NS(=O)(=O)c2ccc3c(c2)OCCO3)cc1OC`, the activity change, negative = cytotoxicity result is “inactive”.
Consider `Nc1c(S(=O)(=O)c2ccccc2)cnc2c(-c3ccc(F)cc3)cnn12`, for which the activity change, negative = cytotoxicity result was “inactive”.
To `COC(=O)CNC(c1ccccc1)c1cc(C)ccc1NC(=O)CNC(=O)OCc1ccccc1` (stereo not given) belongs “inactive”; to `COc1ccc(C(C(=O)NC(C)(C)C)N(CCC(C)C)C(=O)CCC(=O)Nc2cc(C)on2)cc1` (stereo not given), “inactive”; to `CCN(CC)c1nc(Nc2ccccc2)nc(Oc2ccc(=O)[nH]n2)n1`, “inactive”.
In the case of `COc1ccc2c(c1)OC[C@H]1[C@H]2N2C(=O)CN(Cc3ccc(C)cc3)C(=O)[C@@]2(C)[C@H]1c1ccccc1`, the activity change, negative = cytotoxicity entry is “inactive”.
For `C[C@H]1NC(=O)[C@@]2(C)[C@H](c3ccccc3)[C@H]3COc4ccccc4[C@@H]3N2C1=O`, the activity change, negative = cytotoxicity entry was “inactive”.
Turning to `Cc1ccc(-n2nc3c(c2NC(=O)c2ccco2)CS(=O)C3)cc1` (stereo not given), the activity change, negative = cytotoxicity entry was “inactive”.
To `C=CCN1C(=S)CC(c2ccccc2)=Nc2ccccc21` belongs “inactive”; to `O=C(c1ccc2c(c1)OCO2)N(CC1CCCO1)C1(C(=O)NC2CCCCC2)CCCCC1` (stereo not given), “inactive”; to `CON(C)c1nc(OCCNC(=O)OCc2ccc(Cl)cc2C)nc(N(C)C)n1`, “inactive”.
Turning to `Cc1ccc(C(=O)NCc2ccccn2)cc1S(=O)(=O)N1CCCCC1`, the activity change, negative = cytotoxicity result is “inactive”.
Regarding `Cc1ccc(S(=O)(=O)N2CCCCC2)cc1C(=O)NCCC1=CCCCC1`, the activity change, negative = cytotoxicity result is “inactive”.
To `O=S(=O)(NCC[C@H]1CC[C@H](NS(=O)(=O)c2ccccc2Cl)[C@H](CO)O1)c1ccc(Cl)cc1` belongs “inactive”; to `O=S(=O)(NCC[C@@H]1CC[C@@H](NS(=O)(=O)c2ccccc2Cl)[C@H](CO)O1)c1ccc(Cl)cc1`, “inactive”.
For the molecule `COc1cc(-c2nc3oc4ccccc4c(=O)c3c(=O)n2Cc2ccco2)cc(OC)c1OC`, the activity change, negative = cytotoxicity result was “inactive”.
Turning to `CCOC(=O)c1c(CSc2cccs2)n(C)c2cc(Br)c(O)c(CN(C)C)c12`, the activity change, negative = cytotoxicity entry was “inactive”.
With `CCOC(=O)c1c(CSc2ccsc2)n(C)c2cc(Br)c(O)c(CN(C)C)c12`, the activity change, negative = cytotoxicity result was “inactive”.
Consider `CCN(CC)S(=O)(=O)c1ccc(NC2c3ccccc3C(=O)N2Cc2ccc3c(c2)OCO3)cc1` (stereo not given), for which the activity change, negative = cytotoxicity entry is “inactive”.
